Source: PubChem (The Scripps Research Institute Molecular Screening Center)
FBW7 activator = human FBW7 E3 ligase activation, primary screen | AlphaScreen FBW7–phospho-cyclin E peptide binding, activator screen | 650,000 tested, 0.13% active | normalized activity (activation), % at 26.1 µM; in the data active = normalized activity above about 1.9%;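 note: purified mutant Fbw7 with reduced substrate affinity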
GPR151 ag = activators of human GPR151 | PathHunter beta-arrestin GPR151 cells, luminescence | 650,000 tested, 1% active | activation, % at 11.2 µM | Q8TDV0; in the data active = activation above about 4.9%
MITF inh = inhibitors of human MITF; O75030; AlphaScreen MITF homodimerization, bead proximity signal; inhibition, % at 2.6 µM; 650,000 tested, 0.91% active; AID 1259374; in the data active = inhibition above about 50%
Target sequence (O75030 whole entry, looked up): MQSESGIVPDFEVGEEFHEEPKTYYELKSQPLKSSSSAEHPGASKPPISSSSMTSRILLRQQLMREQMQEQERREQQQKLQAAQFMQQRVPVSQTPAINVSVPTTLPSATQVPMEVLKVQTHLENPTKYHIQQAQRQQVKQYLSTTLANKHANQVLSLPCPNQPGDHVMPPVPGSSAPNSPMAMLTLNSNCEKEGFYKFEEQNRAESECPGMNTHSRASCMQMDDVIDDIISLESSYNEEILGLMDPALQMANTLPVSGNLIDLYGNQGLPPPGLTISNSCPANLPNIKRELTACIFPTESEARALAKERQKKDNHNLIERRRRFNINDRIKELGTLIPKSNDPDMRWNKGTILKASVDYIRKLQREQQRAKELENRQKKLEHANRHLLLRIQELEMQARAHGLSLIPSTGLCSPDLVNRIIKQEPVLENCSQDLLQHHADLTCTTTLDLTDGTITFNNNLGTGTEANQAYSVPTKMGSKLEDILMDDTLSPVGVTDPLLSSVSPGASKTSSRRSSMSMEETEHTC
TEAD-YAP block = TEAD-YAP interaction inhibition | HEK-TIYL cells, TEAD-Gal4/YAP UAS-luciferase luminescence | inhibition, % at 9.12 µM | 640,000 tested, 1.4% active | AID 1259422; in the data active = inhibition above about 32%
Each line names hits and unclear results; the compound was inactive in the other large screens; ! = not confirmed by another sample. Shown are actives, neighbours in structure and some others; about 3.5% of the full set was active somewhere.

COc1ccc(NC(=O)c2cc(-c3ccccc3)nc3ccccc23)c(OC)c1	none
COc1ccc(-c2csc(NC(=O)c3csc(C)c3)n2)cc1	none
CCC(Sc1nc2cc3c(cc2c(=O)n1CCCCCC(=O)NCc1ccc2c(c1)OCO2)OCO3)C(=O)NCc1ccco1 (stereo not given)	none
N#CC1=C(N)N(c2sc3c(c2C#N)CCCCC3)C2=C(C(=O)CCC2)C1c1cccs1 (stereo not given)	TEAD-YAP block 53
Fc1cnc(N/N=C/c2cccs2)nc1N1CCOCC1	TEAD-YAP block 45
O=C(N/N=C/c1cc(Br)cc(I)c1O)c1cccnc1	TEAD-YAP block 68
CCCS(=O)(=O)c1ncc(Cl)c(C(=O)Nc2ccc(C(=O)OC)cc2)n1	TEAD-YAP block 43
Cc1cccc(NC(=O)C2(S(=O)(=O)c3ccc(Cl)cc3)CC2)c1	FBW7 activator 4.7
Cc1ccc(N2CC(C(=O)Nc3nccs3)CC2=O)cc1Cl (stereo not given)	TEAD-YAP block 61
CCOC(=O)c1cnc(SCc2nc(N)nc(Nc3ccccc3)n2)nc1N	none
O=C(Nc1ccc([N+](=O)[O-])cc1[N+](=O)[O-])c1ccccc1	none
O=C(N/N=C/c1cccc([N+](=O)[O-])c1O)c1cccs1	MITF inh 73
O=C1N=C(N2CCOCC2)S/C1=C\c1ccc(F)cc1	none
Cc1ccc(S(=O)(=O)N2CCCC(N3CCOCC3)C2)cc1Cl (stereo not given)	none
COC(=O)c1ccc(C2Oc3c(OC)cccc3C3CC(c4ccc(OC)cc4)=NN32)cc1 (stereo not given)	none
CCOC(=O)C1=C(C)Nc2nnnn2C1c1ccc(OC)c(OC)c1 (stereo not given)	none
COc1cc(Nc2nc(NCc3nc4ccccc4[nH]3)c3ncn(Cc4ccc(C(F)(F)F)cc4)c3n2)cc(OC)c1OC	TEAD-YAP block 42.9
CC1=C(C(N)=O)C(c2cccnc2)n2nc(-c3ccc(Cl)cc3)nc2N1 (stereo not given)	none
Cc1cccc(OCC(=O)NCc2cccnc2)c1	none
c1cn(-c2ccc(Nc3nccc(Nc4ccc(N5CCOCC5)cc4)n3)cc2)cn1	TEAD-YAP block 50
OCCN(Cc1ccccc1)Cc1ccccc1Cl	none
COc1ccccc1/C=N/NC(=O)c1[nH]nc(-c2ccccc2)c1C	none
Cc1nn(CC(=O)Nc2ccc(Oc3ccc(Cl)cc3)cc2)c(C)c1[N+](=O)[O-]	none
COc1cc(-c2cc(C(=O)Nc3cc(C)[nH]n3)c3ccccc3n2)cc(OC)c1OC	TEAD-YAP block 33
CCOc1ccc(-n2nnnc2-c2nc3ccccc3s2)cc1	TEAD-YAP block 42.4
CC1=C(C)/C(=N\S(=O)(=O)c2ccccc2)C=C(Cl)C1=O	none
Cc1cc2c(N3CCN(c4ccccn4)CC3)ncnc2s1	TEAD-YAP block 41.0
COc1ccc(NC(=O)Cc2ccccc2[N+](=O)[O-])cc1Cl	none
c1ccc(OCCNc2nc(Nc3cccnc3)nc3c2ncn3-c2ccccc2)cc1	none
Cc1onc(-c2ccccc2Cl)c1C(=O)Nc1ccc(-c2nc3ccccc3[nH]2)cc1	TEAD-YAP block 33
O=C(Cc1ccc(Br)c2ccccc12)N/N=C\c1ccc([N+](=O)[O-])o1	none
COc1ccc(/C=C/C(=O)Nc2ccc(S(=O)(=O)N3CCCCCC3)cc2)cc1	TEAD-YAP block 32
CCN(CC)C(=O)C1CCCN(c2nc(Nc3ccc(Oc4ccccc4)cc3)c3ncn(C4CCCCC4)c3n2)C1 (stereo not given)	FBW7 activator 5.4
Cc1ccc(N=C(NN)c2ccc3ccccc3n2)c(C)c1	none
CCc1ccccc1NC(=O)c1sc2nc3c(cc2c1N)C(=O)CCC3	TEAD-YAP block 54
COc1ccc(/C=C/C(=O)N(Cc2ccccc2)Cc2ccccc2)cc1	none
N#CC1=C(N)C(C#N)(C#N)C(c2ccccc2)C2CCCC=C12 (stereo not given)	FBW7 activator 1.9
O=C1c2ccccc2NC(c2cccc([N+](=O)[O-])c2)N1c1ccc(F)cc1 (stereo not given)	none
Cc1ccsc1C1C(C#N)=C(N)N(c2cccc([N+](=O)[O-])c2)C2=C1C(=O)CC(C)(C)C2 (stereo not given)	none
Cc1ccccc1NC(=O)c1sc2nc(N)c(C#N)c(-c3ccc(C(C)C)cc3)c2c1N	none
COc1cc(C2=N/C(=C\c3ccc(OC(C)=O)cc3)C(=O)O2)cc(OC)c1OC	none
O=C(N/N=C/c1ccccc1O)C(=O)Nc1ccccn1	MITF inh 61
COc1cc(C(=O)NC(C)(C)C)ccc1OC(C)C	none
COc1ccc(CC(=O)Nc2ccc(-c3cn[nH]c3)cc2N2CCN(C)CC2)cc1	none
CS(=O)(=O)Nc1cccc(-c2ccnc(Nc3cccc(S(N)(=O)=O)c3)n2)c1	TEAD-YAP block 91.2
c1ccc(-n2cnc3c(NCc4nc5ccccc5[nH]4)nc(Nc4ccncc4)nc32)cc1	TEAD-YAP block 72.6
